Compound activity (PubChem BioAssay)
CSC inhib = cancer stem cell inhibition. cancer stem cell-like cells viability, luminescence. inhibition, % at 7.5 µM. hit rate 1.1% among 300,000. AID 2717; in the data active = inhibition above about 75%; tested in HMLE shEcad cells
SKKanGAS inh = SKKanGAS growth inhibition; S. pyogenes SKKanGAS, kanamycin growth, BacTiter-Glo, 6 h; inhibition, % at 7.5 µM; hit rate 1.3% among 300,000;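 active = mean replicate score, as percent of positive control median, at least 50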;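 note: strain carries kanamycin resistance gene driven by streptokinase promoter and grows in 40 µg/ml kanamycin; loss of luminescence reflects streptokinase promoter inhibition or plain growth inhibition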
Calb FLC = affects C. albicans growth with fluconazole; C. albicans CaCi-2 (fluconazole-resistant clinical isolate) + fluconazole, Alamar Blue growth, 48 h; growth inhibition, % (concentration not given with the values); hit rate 0.57% among 300,000;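 active = growth inhibition above about 58% in most replicates, limit read from the data, passing the limit was not always enough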;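 note: all wells also contain fluconazole at 8 µg/ml as a sub-toxic cotreatment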
MPTP block = permeability transition pore inhibition; isolated mouse mitochondria, Ca2+ swelling absorbance, 30 min; inhibition, % at 10 µM; hit rate 1.4% among 360,000; AID 602449;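 active = inhibition of 50% or more, scaled per plate between neutral and stimulator controls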
Beta cell apopt = blocks beta cell apoptosis; INS-1E cytokine-induced death, ATP luminescence, 48 h; percent of positive-control rescue, neutral wells zero; protection from apoptosis, % (test concentration not listed); hit rate 0.8% among 300,000;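 active = Every replicate reaches about 75%, or at least half do and their mean reaches it too, limit read from the data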;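 note: higher means more ATP so stronger rescue from cytokine killing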
Mdm2-MdmX inh = human Mdm2/MdmX binding inhibition. hit rate 3% among 330,000. SaOS-2 split-luciferase Mdm2/MdmX complementation, luminescence. O15151+Q00987. AID 485346. inhibition, % at 8 µM;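 active = inhibition of at least 50% at 8 µM in the primary screen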
Target sequence (O15151 whole entry, looked up): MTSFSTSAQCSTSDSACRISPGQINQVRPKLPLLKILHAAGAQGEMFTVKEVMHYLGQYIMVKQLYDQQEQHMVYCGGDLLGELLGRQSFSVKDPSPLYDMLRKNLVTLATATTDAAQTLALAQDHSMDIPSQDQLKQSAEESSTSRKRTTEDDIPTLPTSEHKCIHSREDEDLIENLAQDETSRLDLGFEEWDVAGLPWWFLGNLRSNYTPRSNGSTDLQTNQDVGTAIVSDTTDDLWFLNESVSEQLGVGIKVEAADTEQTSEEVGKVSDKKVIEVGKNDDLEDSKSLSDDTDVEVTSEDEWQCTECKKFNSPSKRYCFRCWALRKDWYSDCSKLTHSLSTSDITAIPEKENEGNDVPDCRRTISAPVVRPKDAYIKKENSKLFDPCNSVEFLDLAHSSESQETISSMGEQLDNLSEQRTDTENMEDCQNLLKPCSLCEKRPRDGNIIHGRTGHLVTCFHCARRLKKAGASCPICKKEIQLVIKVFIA
Target sequence (Q00987 whole entry, looked up): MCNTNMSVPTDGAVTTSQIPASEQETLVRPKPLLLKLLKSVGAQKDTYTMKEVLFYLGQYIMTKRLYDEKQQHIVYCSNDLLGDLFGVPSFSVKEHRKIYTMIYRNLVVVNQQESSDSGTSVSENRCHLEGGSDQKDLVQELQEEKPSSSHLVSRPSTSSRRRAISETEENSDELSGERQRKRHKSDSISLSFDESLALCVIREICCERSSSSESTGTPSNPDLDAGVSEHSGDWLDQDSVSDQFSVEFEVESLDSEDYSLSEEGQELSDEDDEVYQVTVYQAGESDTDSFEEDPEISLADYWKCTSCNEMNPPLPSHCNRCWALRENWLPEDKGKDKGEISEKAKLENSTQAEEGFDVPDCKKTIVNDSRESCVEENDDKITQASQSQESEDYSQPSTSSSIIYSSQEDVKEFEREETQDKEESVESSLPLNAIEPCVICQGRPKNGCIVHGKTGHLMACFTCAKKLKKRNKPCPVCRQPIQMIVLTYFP
Mdm2-MdmX conf = confirmation of human Mdm2/MdmX interaction inhibitors; shares compounds with Mdm2-MdmX inh; Mdm2-MdmX binding, luminescent assay; inhibition, % at 8 µM; hit rate 55% among 10,000; AID 489028; in the data active = inhibition above about 40%
Full FLuc ctr = inhibits full-length luciferase, flagging false Mdm2/MdmX hits | shares compounds with Mdm2-MdmX inh | SaOS-2 full-length luciferase counterscreen, luminescence | inhibition, % at 8 µM | hit rate 77% among 6,200 | AID 504607;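 active = mean inhibition at 8 µM reaching about 37%, which flags the compound as non-specific, limit read from the data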;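 note: p53-null SaOS-2 cells with luciferase driven by a doxycycline-inducible promoter; compound on cells about two nights before reading with doxycycline added after day one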
Numbers stand for hits; i = inactive; ? = inconclusive; nt = no result given. Compounds with a hit are over-represented: about 5.4% of the library has one in this group of screens.

SMILES	CSC inhib	SKKanGAS inh	Calb FLC	MPTP block	Beta cell apopt	Mdm2-MdmX inh	Mdm2-MdmX conf	Full FLuc ctr
CCCSc1ccc2nc(-c3ccccc3)cn2c1	i	i	i	i	i	i	nt	nt
O=C(NC(=O)c1cccc(F)c1)OC[C@@H]1CCCN2CCCC[C@H]12	i	i	i	i	i	i	nt	nt
Cn1c(=O)c2c(-c3ccc(OC(F)F)cc3)cc(-c3ccccc3)nc2n(C)c1=O	i	i	i	nt	i	i	nt	nt
COc1ccccc1NS(=O)(=O)c1ccc(O)c(C(=O)OCC(=O)Nc2ccccc2F)c1	i	i	i	i	i	i	nt	nt
Cc1[nH]c2ccccc2c1/C=N/Nc1nc2ccccc2[nH]1	i	61	i	i	118	62	i	nt
COc1ccc(/C=C/C(=O)c2cc(F)ccc2OC(=O)c2ccccc2)cc1OC	i	i	i	i	i	68	58	98
CCOc1cccc2sc(N(CCCN(C)C)C(=O)c3ccc(S(=O)(=O)N4CCc5ccccc5C4)cc3)nc12	i	i	i	i	i	82.4	i	nt
O=C(NCc1cccnc1)C1CC(=O)N(c2ccc(F)cc2)C1 (stereo unspecified)	nt	i	i	i	i	i	nt	nt
COc1ccc(CC(=O)Nc2ccc(OC)nc2)cc1	i	i	i	i	i	i	nt	nt
CCCCC(=O)NC(c1cccc([N+](=O)[O-])c1)c1ccc2cccnc2c1O (stereo unspecified)	nt	nt	nt	i	nt	nt	nt	nt
CCN(CC)S(=O)(=O)c1cc(NC(=O)CSc2nc3c(cc2C#N)C(=O)CC(C)(C)C3)ccc1C	i	i	i	i	i	66.7	63.2	45.5
O=C(Cc1ccc(Cl)c(Cl)c1)NNC(=S)NCC1CCCO1 (stereo unspecified)	i	i	i	i	i	i	nt	nt
N/C(=N\OC(=O)Cc1ccccc1)c1cccnc1	i	i	i	i	i	i	nt	nt
Cc1cc(O)c(C(C)C)cc1C1(c2cc(C(C)C)c(O)cc2C)OC(=O)c2ccccc21	150	84	i	i	i	100	58	i
COc1ccccc1N(C)S(=O)(=O)c1ccc(C(=O)NNC(=O)c2ccccc2O)cc1	nt	nt	nt	i	nt	62	60	48
CN(C)CCCN(C(=O)c1ccc(S(=O)(=O)N(C)C2CCCCC2)cc1)c1nc2ccc(F)cc2s1	i	i	i	i	i	i	nt	nt
Cn1ccnc1CN1CCCCC1C(=O)Nc1ccc(Oc2cccnc2)cc1 (stereo unspecified)	i	i	i	i	nt	51	74	65
Cc1ccc(NC(=O)Nc2cccn(Cc3c(F)cccc3Cl)c2=O)cc1	i	i	i	i	i	i	nt	nt
CC1=NOC2(C1)N(C)c1ccccc1C2(C)C (stereo unspecified)	i	i	?	i	i	i	nt	nt
CC(=O)Nc1ccc(NC2=C(Cl)C(=O)c3ccccc3C2=O)cc1	nt	i	i	nt	nt	100.3	100.2	51.9
O=C(c1ccc(Cl)c(Cl)c1)N1CCC(=O)N([C@H](COCc2ccccc2)Cc2ccccc2)CC1	nt	nt	nt	i	nt	nt	nt	nt
Cc1ccc(C#N)c(SCc2nnc(-c3ccc(Cl)cc3)o2)n1	i	i	i	i	i	88.1	92.5	57.4
CNc1nc(N)c([N+](=O)[O-])c(Nc2ccccc2OC)n1	nt	i	i	i	nt	65	i	71
CCOC(=O)c1sc(NC(=O)CN2CCCC2)c(C(=O)OCC)c1C	i	i	i	i	i	i	nt	nt
CCCCCCN(C(=O)CCl)c1ccccc1	i	i	i	i	i	97.9	91.5	i
SMILES	CSC inhib	SKKanGAS inh	Calb FLC	MPTP block	Beta cell apopt	Mdm2-MdmX inh	Mdm2-MdmX conf	Full FLuc ctr
Cn1c(=O)c(C(=O)NCC2CCCO2)c(O)c2ccccc21 (stereo unspecified)	i	i	i	i	i	78	45	i
CCn1c(=O)c2cc(C(=O)NCCN(C)C)sc2c2ccccc21	i	i	i	i	i	i	nt	nt
C=Cc1ccc(Cn2c(C)c(C(=O)NCc3cccc(C(F)(F)F)c3)sc2=O)cc1	nt	nt	nt	i	nt	nt	nt	nt
CCOC(=O)CC(NC(=O)C(CC)c1ccccc1)c1ccccc1Cl (stereo unspecified)	i	i	i	i	i	i	nt	nt
N#C/C(=C(/O)CCl)c1nc(-c2ccccc2)cs1	i	i	i	i	i	i	nt	nt
CCCC(=NCCc1c(C)[nH]c2ccccc12)C1=C(O)CC(c2ccccc2)CC1=O (stereo unspecified)	nt	i	i	i	i	52	53	55
CN(C)CCCNc1nc2sc3c(c2c(=O)n1CCc1ccccc1)CCCCC3	i	i	i	i	i	69.7	i	nt
Cc1ccccc1-n1nnnc1SCC(N)=O	i	i	i	i	i	i	nt	nt
COc1ccc(NC(=O)CSCC(=O)NCc2cccc(C(F)(F)F)c2)cc1	i	nt	nt	i	i	i	nt	nt
CCOc1cccc(C(=O)Nc2cccc(-c3nnc(-c4ccccc4)o3)c2)c1	nt	i	i	i	nt	51	i	nt
Nc1ncc(-c2nnnn2-c2ccc(Cl)cc2)c(-c2ccc(Cl)cc2)n1	i	i	i	i	i	57	68	46
Cc1cc2c(cc1C)C(c1ccccc1OC(C)C)CC(=O)N2 (stereo unspecified)	96	i	i	i	i	57	55	43
CN(C)CCCN(C(=O)c1ccc(C(=O)c2ccccc2)cc1)c1nc2cc3c(cc2s1)OCO3	i	i	i	i	i	75	48	i
N/C(CC(=O)Nc1ccc(F)cc1F)=N\OC(=O)c1cccs1	i	i	i	i	i	i	nt	nt
O=C(Oc1c(-c2ccccc2)c(=O)n2c3c(cccc13)CC2)c1ccc(Cl)cc1	i	i	i	i	i	i	nt	nt
CC(C)(C)[C@H]1C=C(C(=O)N2CCN(Cc3ccccc3)CC2)O[C@@H](OCCCCO)C1	i	i	i	i	i	i	nt	nt
CC(=O)Nc1ccc(C23CC4CC(CC(C4)C2)C3)cc1	i	i	i	i	i	i	nt	nt
COc1ccc(-c2cn(-c3ccc(Br)cc3)c3[n+]2CCS3)cc1	i	i	i	i	i	i	nt	nt
Cc1ccc(Nc2nc(-c3ccc(S(=O)(=O)N4CCOCC4)cc3)cs2)cc1Cl	i	i	i	i	i	63	i	nt
CCOC(=O)c1ccc(NC(=S)N2CCSC2c2c(F)cc(F)cc2F)cc1 (stereo unspecified)	i	i	i	i	i	i	nt	nt
COc1cc(OC)c(C(=O)O/N=C(\N)c2cccc(C)c2)cc1OC	i	i	i	i	i	79	47	100
O=C(NNc1c2ccccc2nc2ccccc12)C12CC3CC(CC(C3)C1)C2	i	i	i	i	i	68	i	nt
Cc1ccc(-n2ncc(C(=O)Nc3ccc(Cl)cc3)c2C2CCNCC2)cc1C	i	i	i	i	i	61	54	77
COC(=O)c1c[n+]([O-])ccc1OC	nt	nt	nt	i	nt	nt	nt	nt
